GDH-TPI counter – GDH-TPI coupling enzyme inhibitors, primary screen, artefact control for M. tuberculosis FBA inhibitor project, biochemical, absorbance, full deck | inhibition, % at 4.8 µM | 1.2% of 360,000 active | GDH-TPI coupled enzyme counterscreen, NADH absorbance; in the data active = inhibition above about 30%
BJeLR viability – MLPCN primary cell-based screen for lethality selective to Ras in HRASV12 cells; inhibition, % (no concentration beside the values); BJeLR (HRASV12) viability, CellTiter-Glo ATP luminescence, 48 h; 0.17% of 300,000 active; in the data active = inhibition above about 50%
PrPC TRFRET – inhibitors of human cell surface prion protein PrPC, primary screen, cell-based, TR-FRET; Major prion protein (Homo sapiens), P04156; TR-FRET read-out; inhibition, % at 13.8 µM; 0.43% of 370,000 active; AID 720596, 2013; in the data active = inhibition above about 24%
PfHsp40 yeast – rescue of yeast from PfHsp40 toxicity, primary screen, S. cerevisiae, ATP luminescence. S. cerevisiae expressing PfHsp40, growth rescue. AID 504582, 2011. 0.68% of 340,000 active. growth rescue, % at 12.5 µM; in the data active = growth rescue above about 28%, passing the limit was not always enough;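 also: yeast W303a lacking pdr1 and pdr3 grown in galactose medium; growth measured after three days at 30 °C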
PrP 5UTR inh – inhibition of PrP 5' UTR reporter expression; cell-based PrP 5' UTR mRNA reporter, plate reader; inhibition, % (concentration not given with the values); 0.35% of 340,000 active; AID 488862, 2010; in the data active = inhibition above about 52%
FBA Mtb inh – Mtb FBA enzyme inhibitors, primary screen, biochemical, fluorescence, strain H37Rv. purified M. tuberculosis FBA, fluorescence read-out. inhibition, % at 1 µM. 2.3% of 360,000 active; in the data active = inhibition above about 27%
Target sequence (P9WQA3 whole entry, looked up): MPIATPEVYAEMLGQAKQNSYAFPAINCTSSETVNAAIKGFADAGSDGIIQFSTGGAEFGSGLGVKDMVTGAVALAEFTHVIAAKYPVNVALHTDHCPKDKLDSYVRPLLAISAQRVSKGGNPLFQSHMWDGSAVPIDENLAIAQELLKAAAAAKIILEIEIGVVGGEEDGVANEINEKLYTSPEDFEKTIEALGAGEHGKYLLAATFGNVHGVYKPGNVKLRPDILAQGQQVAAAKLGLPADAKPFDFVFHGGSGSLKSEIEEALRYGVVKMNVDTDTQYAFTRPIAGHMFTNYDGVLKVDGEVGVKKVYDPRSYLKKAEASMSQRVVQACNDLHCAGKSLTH
A number is an active result; 0 = inactive; ? = inconclusive; - = no result given; + = active, no number. Most compounds without a hit are left out; they make up all but 4.5% or so of the library.

SMILES	GDH-TPI counter	BJeLR viability	PrPC TRFRET	PfHsp40 yeast	PrP 5UTR inh	FBA Mtb inh
COc1ccc(COc2cccnc2N)cc1	0	0	0	0	0	0
Cc1cc(=O)oc2c(O)c(O)ccc12	0	-	0	0	0	0
CCOc1ccc(Nc2nc(N)nc(CCl)n2)cc1	0	99	0	0	0	0
O=C(CSc1ccc(-c2ccccn2)nn1)N1CCCCC1	0	0	0	135	0	0
COc1cc2c(cc1OC)-c1cc(NC3CCCCCC3)nc(=O)n1CC2	31	0	0	0	0	0
Cc1cc(C)cc(NC(=O)C2C3C=CC4(O3)C2C(=O)N(CCCN(C)C)C4C(=O)NC2CCCC(C)C2C)c1 (stereo unspecified)	0	0	0	0	0	0
CC(C)(C)c1ccc(C(=O)Nc2cc(Cl)c(Cl)cc2C(=O)O)cc1	-	-	0	-	-	-
CC(=O)c1ccc(N2CCN(S(=O)(=O)c3c(C(=O)N4CCCC4)c(C)n(C)c3C)CC2)cc1	39.7	0	0	0	0	0
Cc1ccc(CNC(=O)OC(C)(C)C)c(/C=C/S(=O)(=O)NC2CCCC2)c1	-	-	0	-	-	-
Cn1c(=O)c2cc(NC(=O)CCc3cccnc3)ccc2n1Cc1cccc(C(F)(F)F)c1	0	-	0	-	-	141.1
CC(=O)/C(N=Nc1ccc(-n2ccc(C(F)(F)F)n2)cc1)=C(\C)O	35	0	0	0	0	0
CNc1nc(N)c([N+](=O)[O-])c(Nc2ccccc2)n1	-	-	0	-	-	-
CCC(C)[C@H](NC(=O)NCc1ccco1)C(=O)OC (stereo partly specified)	0	0	0	0	0	0
Cc1ccc(CN2CCCCC(NC(=O)c3ccccc3)C2=O)cc1 (stereo unspecified)	-	-	0	-	-	-
O=C(c1cc(-c2ccccc2)n[nH]1)N1CCN(S(=O)(=O)c2ccccc2)CC1	0	0	0	30	0	0
CC1(NC(=O)CCNC(=O)c2ccc(C(C)(C)C)cc2)CCS(=O)(=O)C1 (stereo unspecified)	0	-	0	0	-	0
CC(=NOC(=O)C1CCCCC1)c1nccs1	51	-	0	-	-	0
Cc1oc2c(O)c(O)ccc2c(=O)c1-c1ccccc1	0	0	0	?	0	0
N#Cc1c(N)n(-c2ccc(C(=O)O)cc2)c2nc3ccccc3nc12	0	0	0	0	0	+
CCCc1cc(=O)oc2cc(OCC(=O)NC(Cc3c[nH]c4ccc(O)cc34)C(=O)O)c(Cl)cc12 (stereo unspecified)	0	0	0	0	0	0
COc1ccc(-c2nc(C#N)c(N3CCc4ccccc4C3)o2)cc1OC	40.8	0	0	0	0	149.8
CN[C@H]1C[C@H]2c3[nH]c4cccc(-c5cccc(F)c5)c4c3CCN2C(=O)[C@H]1[C@H](C)O	-	-	0	-	-	-
CCN(C(=O)CSc1nnc(-c2cccnc2)n1Cc1ccco1)c1ccccc1	-	-	0	-	-	-
CC(C)C1N=C(NC(=O)OCc2ccccc2)NC1=O (stereo unspecified) (tested in a mixture with another compound)	-	-	0	-	-	-
O=C(Oc1ccc2ccc(=O)oc2c1)c1ccco1	0	0	0	0	0	+
SMILES	GDH-TPI counter	BJeLR viability	PrPC TRFRET	PfHsp40 yeast	PrP 5UTR inh	FBA Mtb inh
Cc1ccc(-c2ccc(S(=O)(=O)Nc3cccnc3)cc2)cc1	0	0	0	0	0	0
CS(=O)(=O)OC12CCCN(C1)/C(=C/c1ccc(Cl)cc1)C2 (stereo unspecified)	-	-	0	-	-	-
COC(=O)c1ccc(Cl)c(-c2ccc(/C=N/NC(=O)Nc3ccccc3)o2)c1	0	0	0	0	0	0
O=C(CN1C(=O)S/C(=C\c2cccs2)C1=O)Nc1ccc(O)c(C(=O)O)c1	38	0	0	0	0	0
c1ccc2nc(-c3ccncc3)ccc2c1	0	0	0	0	0	0
C=CCN1C(=O)[C@@H](CC(=O)N2CCN(C(=O)C3CC3)CC2)[C@]2(C(=O)OCC)CCCCC/C=C/12	-	-	0	-	-	-
Cc1n[nH]c(C)c1NC(=O)c1cc([N+](=O)[O-])ccc1Cl	0	0	0	0	0	142
OC(CNCCC1C=Nc2ccccc21)Cn1c2ccc(Cl)cc2c2cc(Cl)ccc21 (stereo unspecified)	0	105	0	0	0	0
CN(Cc1ccccc1)C(=O)c1cnc(Cc2c[nH]c3ccccc23)c(I)c1	0	-	0	-	-	0
Cc1ccc(C(=O)C(SC(C)(C)C)n2cncn2)cc1 (stereo unspecified)	0	0	0	467	0	0
Cc1ccc(C(=O)N/C(=C/c2ccc(-c3cccc([N+](=O)[O-])c3)o2)C(=O)NC(C)C)cc1	49.4	0	0	0	0	0
Cc1cc(C(=O)N/N=C/C=C/c2ccccc2)n[nH]1	61	0	0	0	0	0
COc1cccc(Cn2c3ccc(NC(=O)Cc4cc(OC)ccc4OC)cc3c(=O)n2C)c1	0	-	0	-	-	152
COc1cccc(/C=C/C(=O)NCc2ccc(S(N)(=O)=O)cc2)c1	0	0	0	0	0	27.8
Cc1ccc2nc(-c3cccnc3)oc2c1	0	0	0	0	0	41.4
COC(=O)C1CC23C=CCN4CCC5(c6ccccc6NC15C2C)C43 (stereo unspecified)	0	57	0	0	0	0
Cc1c(NC(=O)C2CCCN(S(=O)(=O)c3ccc(Cl)s3)C2)c(=O)n(-c2ccccc2)n1C (stereo unspecified)	-	-	0	-	-	-
COC(=O)[C@]1(C)CN(C(=O)OC(C)(C)C)C2=C1C(=O)C[C@@](C)(C(=O)OC(C)(C)C)C2	-	-	0	-	-	-
Cc1cc(/C=C(\C#N)C(=O)NCc2ccccc2)cc(C)c1O	0	0	0	0	0	0
O=c1cc(-c2ccc(O)c(O)c2)oc2cc(O)cc(O)c12	0	0	0	0	0	0
O=C(Nc1ccc(C(=O)O)cc1)/C(=C\c1ccc2c(c1)OCO2)NC(=O)c1ccccc1Cl	34.8	-	0	-	-	0
Cc1ccc(C(=O)CC(=O)c2cccc(F)c2)c(O)c1	0	0	0	395.9	0	0
COc1ccccc1-c1nc(C#N)c(N2CCN(c3ccccc3)CC2)o1	0	0	0	0	0	0
Cc1[nH]ncc1-c1nc2ccccc2[nH]1	0	0	0	0	0	0
CN(C)CC(C)(C)CN=Cc1c(O)[nH]c2ccccc12	35	0	0	0	-	0
SMILES	GDH-TPI counter	BJeLR viability	PrPC TRFRET	PfHsp40 yeast	PrP 5UTR inh	FBA Mtb inh
CN(C)S(=O)(=O)c1cccc(C(=O)N/N=C\c2cccc(C#N)c2)c1	-	-	0	-	-	-
CCN(CC)C(=O)CC[C@H]1CC[C@]2(CCCN(Cc3ccccc3)C2)O1	-	-	0	-	-	-
CC(=O)N1CCN(C(=O)c2cccc(S(=O)(=O)N3CCOCC3)c2)CC1	0	-	0	0	0	0
Cn1c(C(=O)NN)cc2cc(OCc3ccccc3)ccc21	31.0	0	0	-	-	0
NC(=O)C1CCN(c2ccc3c(c2)S(=O)(=O)c2ccccc2C3=O)CC1	0	0	0	0	0	0
CC(=O)c1ccc(N2CCN(S(=O)(=O)c3c(C)[nH]c(C)c3C(=O)N3CCCC3)CC2)cc1	0	0	0	0	0	0
O=[N+]([O-])c1ccc(NCCCN2CCC(C(O)(c3ccccc3)c3ccccc3)CC2)cc1	-	-	0	-	-	-
O=C(Nc1ccc(S(=O)(=O)N2CCOCC2)cc1)c1ccc([N+](=O)[O-])o1	32	0	0	0	0	0

From PubChem
